According to the supplement of paper PMC4166925:
± gives the standard deviation of the averaged measurements. Whole data set: some 33,000 sequences, median “E-score (dimensionless, -0.5 to 0.5)” near -0.046, cut for the highest 2% near 0.36. The sample holds the highest values, similar sequences and a random draw of the others, so the mix is not that of the screen.

tested on: T1, SpTbr T-box DNA-binding domain (GST fusion); assay: PBM E-score of 8-mer (E-score (dimensionless, -0.5 to 0.5)); Tbr is Tbrain of the sea star Patiria miniata (Pm) or the sea urchin Strongylocentrotus purpuratus (Sp); higher = stronger binding preference; conditions: the construct has about 5 more residues each side
T1 sequence: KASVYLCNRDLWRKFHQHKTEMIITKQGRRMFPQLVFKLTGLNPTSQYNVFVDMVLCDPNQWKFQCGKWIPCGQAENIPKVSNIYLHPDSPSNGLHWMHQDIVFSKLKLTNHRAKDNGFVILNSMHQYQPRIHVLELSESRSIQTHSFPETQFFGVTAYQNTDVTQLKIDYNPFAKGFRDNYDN
Description: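 Universal protein-binding microarray (Agilent AMADID 016060, 60-bp probes with a 35-bp variable region) incubated with 200 nM GST-fused Strongylocentrotus purpuratus Tbr T-box DNA-binding domain (residues 362-554) in PBS pH 7.5. Scored for every ungapped 8-mer (given with its reverse complement) as E-score (range -0.5 to 0.5; >0.45 counts as bound) and Z-score of median probe intensity. Two replicate arrays (datasets 1 and 2).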
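Also: protein at 200 nM in PBS on universal double-stranded arrays.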

Row | Sequence | PBM E-score of 8-mer
1 | AATTGGAC | -0.187 ± 0.049
2 | CCTGGGAG | 0.0895 ± 0.0077
3 | AACGGGAT | -0.0959 ± 0.041
4 | CCCACACC | 0.438 ± 0.033
5 | CGATGTGA | 0.183 ± 0.017
6 | GAATCTGC | -0.0922 ± 0.056
7 | CCAACTCA | -0.0818 ± 0.049
8 | ACAATCAG | -0.0516 ± 0.0027
9 | ACACCTCG | 0.4804 ± 0.0036
10 | AGTGCTAT | 0.243 ± 0.079
11 | AAATGTGG | 0.114 ± 0.01
12 | CTCCACAA | 0.136 ± 0.0093
13 | AATGCGAA | 0.0358 ± 0.024
14 | GGAGCTGA | -0.203 ± 0.042
15 | AAAAGATA | -0.0313 ± 0.063
16 | ACCACCTG | 0.224 ± 0.037
17 | AGGTGAAC | 0.164 ± 0.025
18 | GTGAGAAA | 0.441 ± 0.016
19 | AGACTCTC | -0.0738 ± 0.045
20 | CGGACAAA | -0.0576 ± 0.039
21 | TCAGGCAA | -0.143 ± 0.02
22 | GTGCGTGA | 0.316 ± 0.057

Row | Sequence | PBM E-score of 8-mer
23 | AGCTAACT | -0.27 ± 0.067
24 | CGTGAGAC | 0.2491 ± 0.0021
25 | AAGGTGTG | 0.4816 ± 0.0018
26 | ACGGCGTG | 0.232 ± 0.0069
27 | AACACGTT | 0.367 ± 0.044
28 | CTTCTCAC | 0.401 ± 0.011
29 | ATGTTAAC | 0.182 ± 0.097
30 | AGAGTTCG | -0.121 ± 0.068
31 | ACACATTC | 0.38 ± 0.022
32 | ATAATCTC | -0.0752 ± 0.092
33 | AGATGTTG | 0.0448 ± 0.039
34 | CAGTGCGC | 0.00847 ± 0.051
35 | GTTGTTAA | 0.339 ± 0.034
36 | CACACATA | 0.3998 ± 0.0028
37 | GAGTTACC | 0.144 ± 0.011
38 | GCGGGTGA | 0.261 ± 0.03
39 | AACCTCCC | -0.0867 ± 0.0052
40 | GTGCCAAC | 0.4114 ± 0.0035
41 | CAGGTGCA | 0.265 ± 0.028
42 | ATCGCACC | 0.47 ± 0.006
43 | AACCTTGG | -0.0793 ± 0.032
44 | GACCTCGA | -0.0589 ± 0.014

Row | Sequence | PBM E-score of 8-mer
45 | GCGCGATA | 0.288 ± 0.014
46 | TCGTGACA | 0.325 ± 0.0037
47 | GGCGTCAA | 0.412 ± 0.018
48 | CGAGGTTA | 0.0218 ± 0.011
49 | CCAATAAG | -0.199 ± 0.0037
50 | AGAGGTGC | 0.394 ± 0.014
51 | CACAACTC | 0.25 ± 0.0039
52 | ATGGGGAG | -0.243 ± 0.051
53 | GACACTCC | 0.316 ± 0.0096
54 | CCACACAA | 0.0877 ± 0.025
55 | ACACATCA | 0.339 ± 0.0072
56 | ACATATCC | -0.0962 ± 0.058
57 | ATGAGAAC | -0.0381 ± 0.053
58 | CCTATTCG | -0.116 ± 0.11
59 | AGCGTGAA | 0.413 ± 0.018
60 | CATAACAA | 0.00154 ± 0.064
61 | CGCGACAA | 0.309 ± 0.0049
62 | AGACACCC | 0.156 ± 0.041
63 | ACGACACG | 0.226 ± 0.042
64 | AGTTCACC | -0.00201 ± 0.066
65 | GACAATTA | 0.029 ± 0.11
66 | AACAGCTA | 0.232 ± 0.018

Row | Sequence | PBM E-score of 8-mer
67 | AATGGATC | -0.0632 ± 0.037
68 | CGTGCAAA | 0.146 ± 0.024
69 | GCTGACAA | 0.227 ± 0.031
70 | GAGGCTCA | -0.129 ± 0.025
71 | AGACCTCA | 0.1 ± 0.022
72 | ACTTTTCT | 0.00466 ± 0.018
73 | ATGAGAAA | -0.221 ± 0.031
74 | CCGCGAAC | 0.338 ± 0.0083
75 | CTCCCTTC | -0.214 ± 0.037
76 | GCCGACAA | 0.161 ± 0.014
77 | CGATGTCA | 0.1339 ± 0.00055
78 | CAGAGCAG | -0.246 ± 0.033
79 | ATGGCACC | 0.3573 ± 0.0028
80 | AAGGTGGA | -0.0733 ± 0.085
81 | CGTGACGA | 0.311 ± 0.029
82 | AAACGTGA | 0.156 ± 0.0067
83 | GCTGACAC | 0.386 ± 0.039
84 | CAGACCCA | -0.0355 ± 0.018
85 | CACCTAAC | 0.387 ± 0.018
86 | CCTCGCAC | 0.396 ± 0.032
